Laboratory results published in PubChem BioAssay AID1347131 (National Center for Advancing Translational Sciences (NCATS), 2019).
Screen size: about 410,000 compounds; about 2,000 (0.49%) were called active. Entries that show only a call come without a potency. Roughly 8% stayed inconclusive and do not appear here. Calls come from the whole dose curve; tested in HEK293 reporter line. Only a selection was taken, and actives are over-represented in it overall.

Test: qHTS Assay for Foot and Mouth Disease Virus Antivirals: Primary Screen against the MLPCN compound library; note: nearly all actives have a fitted effect of over 55% in size
Details: FMDV antiviral cell-based qHTS; series mostly up to 57.9 µM
Potency is the fitted concentration of half-maximal effect.

SMILES	Potency
CN(Cc1nc2ccccc2c(=O)[nH]1)C(=O)c1cccc(S(=O)(=O)N2CCCCCC2)c1	inactive
C=CCn1c(SCC(=O)Nc2nc3ccccc3s2)nnc1-c1ccccc1O	25.1 µM (active)
CN(C)S(=O)(=O)N1CCc2ccc(NC(=O)c3ccc(C(F)(F)F)cc3)cc2C1	inactive
COc1ccccc1N1CCN(C(=O)c2ccccc2Oc2ccccc2)CC1	inactive
CC12CN(C(=O)c3ccco3)CC(c3ccccc3)(CN(C(=O)c3ccco3)C1)C2=O	inactive
Cc1ccc(S(=O)(=O)C2(S(=O)(=O)c3ccc(C)cc3)CC2)cc1	inactive
COc1ccc(NC(=O)c2[nH]c(C)c(C(C)=O)c2C)cc1	inactive
Clc1ccc(OCc2nc(-c3ccccn3)no2)c(Br)c1	20 µM (active)
COc1cccc(NC(=S)NCc2cccs2)c1	inactive
CC(=O)Nc1ccc(S(=O)(=O)c2ccc([N+](=O)[O-])cc2)cc1	inactive
O=C(CCS(=O)(=O)c1ccccc1)Nc1ccccc1-c1nc2ccccc2s1	inactive
Cc1ccc(N2C(=O)CC(N3CCN/C3=C3\CC/C(=C\c4ccccc4)C3=O)C2=O)cc1 (centres undefined)	inactive
CC(NC(=O)C1CCN(CCOc2ccc(Cl)cc2)CC1)c1cccc2ccccc12 (centres undefined)	inactive
FC(F)(F)c1ccccc1N1CC1c1ccncc1 (centres undefined)	inactive
CC1CCc2sc(C(=O)N3CCN(c4ncccn4)CC3)cc2C1 (centres undefined)	inactive
CC(Sc1nc(C(F)(F)F)nc2ccccc12)C(=O)NC1CCCC1 (centres undefined)	inactive
Cc1nn2cnnc2c(C)c1Cc1ccc(Cl)cc1	inactive
CCOC(=O)c1cc(C)n(CC2CCC(C(=O)Nc3ccc(C(=O)OC)cc3)CC2)c1C (centres undefined)	inactive
Cc1cc(OCCCCN2C(=O)NC(C)(C)C2=O)cc(C)c1Cl	inactive
Nc1nc(CSc2n[nH]c(-c3ccccc3)n2)nc(Nc2ccccc2)n1	25.1 µM (active)
COc1ccccc1-c1noc(-c2ccc(N3CCN(c4ccccc4)CC3)c([N+](=O)[O-])c2)n1	inactive
COc1ccc(-c2nc(NC(=O)c3[nH]c(C)c(C(C)=O)c3C)sc2C)cc1	28.2 µM (active)
O=P(c1ccccc1)(c1ccccc1)c1nc(-c2ccccc2)oc1NCc1ccccc1	inactive
CCOc1ccc2nc(NC(=O)c3cccn(Cc4ccc(C)cc4)c3=O)sc2c1	inactive
CN(c1ccccc1)S(=O)(=O)c1cccc(C(=O)Nc2cccc(C(=O)NC3CC3)c2)c1	inactive
Cc1oc(-c2ccc(Cl)cc2)nc1CN1CCCC(C(=O)NCCCN2CCCC2=O)C1 (centres undefined)	7.94 µM (active)
N#CC1=C(N)C(C#N)(C#N)C(c2cccnc2)C2CN(C(=O)OCc3ccccc3)CC=C12 (centres undefined)	22.4 µM (active)
CCOc1ccc(-n2c(SCc3nc(-c4ccc(OC)cc4)no3)nnc2-c2ccncc2)cc1	inactive
Cc1cc(C)n2nc(SCc3ccc(F)cc3Cl)nc2n1	inactive
